This passage reports binding signal results from PMC7862700, “An all-to-all approach to the identification of sequence-specific readers for epigenetic DNA modifications on cytosine”.

Common to all, as to assay: DAPPL (digital affinity profiling via proximity ligation, sequencing); 10 mM Tris-HCl pH 7.5, 50 mM NaCl, 1 mM DTT, 4% glycerol, room temperature, 30 min; GST-TFs on glutathione beads, 16-mer random dsDNA library, 0.1% formaldehyde crosslink after washing; high values mean tight binding
One assay has as its target T1, FLI1 (Homo sapiens, UniProt Q01543 1-452).
T1 sequence: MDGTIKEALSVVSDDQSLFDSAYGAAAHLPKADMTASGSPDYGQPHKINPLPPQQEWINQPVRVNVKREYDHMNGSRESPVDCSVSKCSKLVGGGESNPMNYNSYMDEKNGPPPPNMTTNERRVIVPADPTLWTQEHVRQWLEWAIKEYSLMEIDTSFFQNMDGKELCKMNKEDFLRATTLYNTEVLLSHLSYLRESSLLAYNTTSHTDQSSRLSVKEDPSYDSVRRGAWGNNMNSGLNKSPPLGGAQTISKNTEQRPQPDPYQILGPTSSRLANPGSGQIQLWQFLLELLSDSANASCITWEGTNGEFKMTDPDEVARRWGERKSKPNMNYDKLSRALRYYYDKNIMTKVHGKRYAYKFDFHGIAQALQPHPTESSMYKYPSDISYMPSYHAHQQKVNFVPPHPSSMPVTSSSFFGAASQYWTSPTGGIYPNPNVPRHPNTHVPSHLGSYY
To be noted: protein: recombinant; tags: N-terminal GST; dsDNA, one strand shown. The gist of the method:
(§1)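 The binding signal reported is, for every hexamer, its read frequency for a factor over its read frequency for the tag-only sample. Reads came from pools of yeast-expressed, GST-fused human transcription factors on glutathione beads, barcoded with DNA and mixed with that sample, which were incubated with 200 nmole of a random double-stranded 16-mer DNA library in Tris/NaCl/DTT/glycerol buffer at room temperature for 30 min. After washing, the pools were crosslinked with 0.1% formaldehyde, proximity-ligated with BsaI/T4 ligase for 1 h at 37 °C, PCR-amplified and sequenced on an Illumina NextSeq500.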

A further assay deals with T2, ELK1 (Homo sapiens, UniProt P19419 1-428).
T2 sequence: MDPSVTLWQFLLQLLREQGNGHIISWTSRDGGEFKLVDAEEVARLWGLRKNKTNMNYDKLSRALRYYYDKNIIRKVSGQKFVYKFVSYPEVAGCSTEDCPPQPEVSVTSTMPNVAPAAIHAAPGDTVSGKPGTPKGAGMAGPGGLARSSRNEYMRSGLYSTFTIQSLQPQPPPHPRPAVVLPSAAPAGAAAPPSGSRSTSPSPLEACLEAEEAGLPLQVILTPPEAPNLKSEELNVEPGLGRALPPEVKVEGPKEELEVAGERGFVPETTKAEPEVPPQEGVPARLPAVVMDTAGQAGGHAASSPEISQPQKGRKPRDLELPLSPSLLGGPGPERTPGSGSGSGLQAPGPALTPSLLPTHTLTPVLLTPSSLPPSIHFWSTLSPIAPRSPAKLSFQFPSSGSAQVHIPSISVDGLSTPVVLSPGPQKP
As to conditions: protein: recombinant; tags: N-terminal GST; dsDNA, one strand shown. A digest of the protocol:
as §1

The target in the next assay is ELF1 (Homo sapiens, UniProt P32519 1-619). As to conditions: protein: recombinant; tags: N-terminal GST; dsDNA, one strand shown. The gist of the method: as §1
The target in a further assay is T3, EHF (Homo sapiens, UniProt Q9NZC4 1-300).
T3 sequence: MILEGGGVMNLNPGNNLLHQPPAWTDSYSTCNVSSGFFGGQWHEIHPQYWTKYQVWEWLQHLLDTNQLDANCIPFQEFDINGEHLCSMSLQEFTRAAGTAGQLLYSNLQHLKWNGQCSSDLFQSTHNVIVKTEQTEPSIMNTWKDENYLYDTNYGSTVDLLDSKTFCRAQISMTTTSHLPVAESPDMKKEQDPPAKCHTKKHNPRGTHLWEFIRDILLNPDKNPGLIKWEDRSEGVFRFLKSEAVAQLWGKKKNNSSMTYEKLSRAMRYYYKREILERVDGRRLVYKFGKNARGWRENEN
As to conditions: protein: recombinant; tags: N-terminal GST; dsDNA, one strand shown. A digest of the protocol: as §1

The next assay deals with SPI1 (Homo sapiens, UniProt P17947 1-270). As to conditions: protein: recombinant; tags: N-terminal GST; dsDNA, one strand shown. The gist of the method: as §1
A further assay has as its target T4, FEV (Homo sapiens, UniProt Q99581 1-238).
T4 sequence: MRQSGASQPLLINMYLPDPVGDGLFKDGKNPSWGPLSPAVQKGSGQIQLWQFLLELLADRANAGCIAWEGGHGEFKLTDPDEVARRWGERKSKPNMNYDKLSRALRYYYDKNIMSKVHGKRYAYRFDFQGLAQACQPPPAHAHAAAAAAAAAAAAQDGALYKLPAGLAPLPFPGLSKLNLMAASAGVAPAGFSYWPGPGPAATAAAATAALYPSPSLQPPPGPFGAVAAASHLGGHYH
To be noted: protein: recombinant; tags: N-terminal GST; dsDNA, one strand shown. The gist of the method:
as §1

Another assay concerns the target ETV5 (Homo sapiens, UniProt P41161 1-510). As to conditions: protein: recombinant; tags: N-terminal GST; dsDNA, one strand shown. The gist of the method: as §1
A further assay addresses HSF1 (Homo sapiens, UniProt Q00613 1-529). As to conditions: protein: recombinant; tags: N-terminal GST; chain copies: 3; dsDNA, one strand shown. The gist of the method: as §1
The next assay deals with T5, SPIC (Homo sapiens, UniProt Q8N5J4 1-248).
T5 sequence: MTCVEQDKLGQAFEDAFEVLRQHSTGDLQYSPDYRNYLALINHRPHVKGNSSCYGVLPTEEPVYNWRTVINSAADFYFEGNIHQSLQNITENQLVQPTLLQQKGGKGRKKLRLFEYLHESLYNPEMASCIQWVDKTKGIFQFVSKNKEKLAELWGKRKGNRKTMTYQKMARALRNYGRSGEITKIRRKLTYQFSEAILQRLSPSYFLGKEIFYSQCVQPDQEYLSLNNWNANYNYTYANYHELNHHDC
As to conditions: protein: recombinant; tags: N-terminal GST; dsDNA, one strand shown. A digest of the protocol:
as §1

The next assay has as its target ELF4 (Homo sapiens, UniProt Q99607 1-663). To be noted: protein: recombinant; tags: N-terminal GST; dsDNA, one strand shown. A digest of the protocol:
as §1

A further assay addresses T6, ELK4 (Homo sapiens, UniProt P28324-2 1-405).
T6 sequence: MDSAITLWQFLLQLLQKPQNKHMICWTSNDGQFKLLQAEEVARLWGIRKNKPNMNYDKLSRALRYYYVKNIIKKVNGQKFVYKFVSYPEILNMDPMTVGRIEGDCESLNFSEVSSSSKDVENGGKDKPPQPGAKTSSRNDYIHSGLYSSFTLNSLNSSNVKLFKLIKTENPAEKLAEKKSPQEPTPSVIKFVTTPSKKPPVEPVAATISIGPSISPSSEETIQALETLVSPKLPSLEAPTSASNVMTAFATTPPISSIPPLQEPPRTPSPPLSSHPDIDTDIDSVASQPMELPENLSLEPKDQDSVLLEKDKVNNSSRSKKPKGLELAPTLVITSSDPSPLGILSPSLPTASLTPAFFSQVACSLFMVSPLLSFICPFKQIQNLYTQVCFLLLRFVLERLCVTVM
As to conditions: protein: recombinant; tags: N-terminal GST; dsDNA, one strand shown. The gist of the method:
as §1

Another assay concerns the target T7, ETV2 (Homo sapiens, UniProt O00321 1-342).
T7 sequence: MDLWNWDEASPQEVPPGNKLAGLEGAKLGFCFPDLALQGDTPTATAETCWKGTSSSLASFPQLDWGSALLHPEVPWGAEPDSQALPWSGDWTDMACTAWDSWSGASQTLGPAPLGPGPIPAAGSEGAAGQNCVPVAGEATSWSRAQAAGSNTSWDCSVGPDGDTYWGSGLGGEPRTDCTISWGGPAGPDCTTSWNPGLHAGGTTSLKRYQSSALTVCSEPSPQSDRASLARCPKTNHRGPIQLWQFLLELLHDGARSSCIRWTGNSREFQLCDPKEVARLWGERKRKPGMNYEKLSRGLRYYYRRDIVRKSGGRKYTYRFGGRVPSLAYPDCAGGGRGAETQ
To be noted: protein: recombinant; tags: N-terminal GST; dsDNA, one strand shown. A digest of the protocol:
as §1

The target of a further assay is T8, ELF3 (Homo sapiens, UniProt P78545 1-371).
T8 sequence: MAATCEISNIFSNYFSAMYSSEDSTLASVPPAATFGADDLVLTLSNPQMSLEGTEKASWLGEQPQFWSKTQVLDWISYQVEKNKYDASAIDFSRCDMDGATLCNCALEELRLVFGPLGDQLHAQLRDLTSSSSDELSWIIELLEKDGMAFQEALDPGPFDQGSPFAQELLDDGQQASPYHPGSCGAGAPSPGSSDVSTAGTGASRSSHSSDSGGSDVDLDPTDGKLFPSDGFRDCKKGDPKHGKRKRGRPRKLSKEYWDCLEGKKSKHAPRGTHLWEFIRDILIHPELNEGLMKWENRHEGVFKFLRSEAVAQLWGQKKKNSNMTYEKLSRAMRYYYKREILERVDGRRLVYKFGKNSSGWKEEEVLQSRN
As to conditions: protein: recombinant; tags: N-terminal GST; dsDNA, one strand shown. The gist of the method:
as §1

The next assay has as its target ETV1 (Homo sapiens, UniProt P50549 1-477). As to conditions: protein: recombinant; tags: N-terminal GST; dsDNA, one strand shown. A digest of the protocol:
as §1

Sequence of ETV1 (P50549 whole entry): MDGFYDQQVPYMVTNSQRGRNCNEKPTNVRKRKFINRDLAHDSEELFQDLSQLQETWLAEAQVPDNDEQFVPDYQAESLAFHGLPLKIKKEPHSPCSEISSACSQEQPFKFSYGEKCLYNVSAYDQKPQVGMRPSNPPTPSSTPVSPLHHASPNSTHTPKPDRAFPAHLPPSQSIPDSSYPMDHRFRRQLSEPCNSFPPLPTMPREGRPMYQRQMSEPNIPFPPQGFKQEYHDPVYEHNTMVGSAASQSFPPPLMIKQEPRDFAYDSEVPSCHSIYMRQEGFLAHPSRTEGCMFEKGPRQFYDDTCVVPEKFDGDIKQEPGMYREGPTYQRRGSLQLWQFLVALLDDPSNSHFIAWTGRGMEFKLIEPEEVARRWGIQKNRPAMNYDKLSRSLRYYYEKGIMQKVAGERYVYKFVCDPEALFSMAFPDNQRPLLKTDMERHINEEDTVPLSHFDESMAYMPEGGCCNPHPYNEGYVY
Sequence of ELF4 (Q99607 whole entry): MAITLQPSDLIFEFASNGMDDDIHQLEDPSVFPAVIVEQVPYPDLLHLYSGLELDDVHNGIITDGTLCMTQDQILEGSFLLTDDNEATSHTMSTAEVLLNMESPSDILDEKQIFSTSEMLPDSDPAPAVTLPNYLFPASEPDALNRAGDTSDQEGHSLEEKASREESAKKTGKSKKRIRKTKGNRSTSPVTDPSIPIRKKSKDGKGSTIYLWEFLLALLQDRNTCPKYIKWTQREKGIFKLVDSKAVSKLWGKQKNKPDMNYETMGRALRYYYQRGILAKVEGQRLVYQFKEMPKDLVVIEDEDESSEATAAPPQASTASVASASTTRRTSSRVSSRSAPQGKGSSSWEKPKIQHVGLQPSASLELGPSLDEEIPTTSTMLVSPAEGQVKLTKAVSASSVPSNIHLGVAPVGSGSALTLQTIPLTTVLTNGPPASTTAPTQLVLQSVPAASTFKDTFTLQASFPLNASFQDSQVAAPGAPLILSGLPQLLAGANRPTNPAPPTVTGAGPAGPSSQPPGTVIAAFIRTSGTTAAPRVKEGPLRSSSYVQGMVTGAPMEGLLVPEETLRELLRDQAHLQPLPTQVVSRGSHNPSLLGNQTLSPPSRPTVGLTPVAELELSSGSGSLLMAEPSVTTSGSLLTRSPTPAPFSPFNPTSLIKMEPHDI
Sequence of ETV5 (P41161 whole entry): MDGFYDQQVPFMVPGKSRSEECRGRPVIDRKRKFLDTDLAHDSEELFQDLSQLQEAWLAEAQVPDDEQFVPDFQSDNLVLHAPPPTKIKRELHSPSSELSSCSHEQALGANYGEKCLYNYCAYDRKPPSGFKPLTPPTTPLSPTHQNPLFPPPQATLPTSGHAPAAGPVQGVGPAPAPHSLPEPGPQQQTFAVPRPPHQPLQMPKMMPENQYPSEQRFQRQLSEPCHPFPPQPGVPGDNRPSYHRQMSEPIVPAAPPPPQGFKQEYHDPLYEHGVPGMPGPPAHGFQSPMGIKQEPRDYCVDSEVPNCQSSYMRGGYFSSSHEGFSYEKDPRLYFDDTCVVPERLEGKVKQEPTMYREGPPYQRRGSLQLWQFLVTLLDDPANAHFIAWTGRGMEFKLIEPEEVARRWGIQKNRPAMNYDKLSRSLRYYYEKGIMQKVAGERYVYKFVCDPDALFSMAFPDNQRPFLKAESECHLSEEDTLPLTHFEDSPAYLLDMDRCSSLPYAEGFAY
Sequence of ELF1 (P32519 whole entry): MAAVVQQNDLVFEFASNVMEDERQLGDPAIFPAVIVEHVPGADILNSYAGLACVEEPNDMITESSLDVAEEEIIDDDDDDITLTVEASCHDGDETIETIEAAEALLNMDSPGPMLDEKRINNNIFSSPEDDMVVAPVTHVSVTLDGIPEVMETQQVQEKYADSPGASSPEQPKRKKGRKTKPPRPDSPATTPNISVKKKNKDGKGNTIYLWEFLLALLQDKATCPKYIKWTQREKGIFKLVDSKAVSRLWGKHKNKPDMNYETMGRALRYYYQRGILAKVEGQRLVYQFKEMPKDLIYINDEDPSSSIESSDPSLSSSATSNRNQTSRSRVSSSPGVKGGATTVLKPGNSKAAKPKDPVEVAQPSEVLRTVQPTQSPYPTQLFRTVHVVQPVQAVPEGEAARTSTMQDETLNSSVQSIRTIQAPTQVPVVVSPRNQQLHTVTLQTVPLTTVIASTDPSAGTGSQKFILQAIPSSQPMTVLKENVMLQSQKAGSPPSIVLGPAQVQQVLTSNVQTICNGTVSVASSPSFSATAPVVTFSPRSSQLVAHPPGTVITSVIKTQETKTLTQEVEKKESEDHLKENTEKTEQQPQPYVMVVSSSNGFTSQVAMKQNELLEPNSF
Sequence of HSF1 (Q00613 whole entry): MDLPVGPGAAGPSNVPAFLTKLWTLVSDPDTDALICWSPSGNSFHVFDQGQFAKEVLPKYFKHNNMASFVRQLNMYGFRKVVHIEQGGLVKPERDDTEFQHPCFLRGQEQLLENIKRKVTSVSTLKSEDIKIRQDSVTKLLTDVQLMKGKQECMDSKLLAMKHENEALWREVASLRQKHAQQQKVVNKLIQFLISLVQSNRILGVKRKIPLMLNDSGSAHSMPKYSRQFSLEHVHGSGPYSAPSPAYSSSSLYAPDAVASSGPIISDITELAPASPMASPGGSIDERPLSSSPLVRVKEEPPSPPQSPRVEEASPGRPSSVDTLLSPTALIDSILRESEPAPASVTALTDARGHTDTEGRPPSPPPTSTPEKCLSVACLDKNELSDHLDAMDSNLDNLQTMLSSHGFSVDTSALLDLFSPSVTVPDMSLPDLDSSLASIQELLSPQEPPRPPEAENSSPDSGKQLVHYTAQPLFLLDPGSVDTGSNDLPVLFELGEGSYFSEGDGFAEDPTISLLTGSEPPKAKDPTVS

Regarding TGAAAA, the binding signal in the assay with FLI1 was 1.06 fold enrichment (6-mer frequency, TF over GST control); with ELK1, 1.03 fold enrichment (6-mer frequency, TF over GST control); with ELF1, 1.04 fold enrichment (6-mer frequency, TF over GST control); in the assay with EHF, 1.08 fold enrichment (6-mer frequency, TF over GST control); with SPI1, 1.23 fold enrichment (6-mer frequency, TF over GST control); with FEV, 1.06 fold enrichment (6-mer frequency, TF over GST control). In addition, the binding signal with ETV5 was 1.02 fold enrichment (6-mer frequency, TF over GST control); in the assay with HSF1, 1.14 fold enrichment (6-mer frequency, TF over GST control); with SPIC, 1.11 fold enrichment (6-mer frequency, TF over GST control); with ELF4 it was 1.11 fold enrichment (6-mer frequency, TF over GST control); in the assay with ELK4 it was 1.08 fold enrichment (6-mer frequency, TF over GST control); with ETV2 it was 1.08 fold enrichment (6-mer frequency, TF over GST control). Also, the binding signal in the assay with ELF3 is 1.08 fold enrichment (6-mer frequency, TF over GST control); with ETV1 it was 1.01 fold enrichment (6-mer frequency, TF over GST control).
